The source of these data is paper PMC5540273 (PLoS ONE, 2017).
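Further: KINOMEscan kinase panel screen.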

For this assay, the system named is CSNK1E. Conditions: concentration: 1 μM, replicates: in singlicate; n = 1.
Turning to `COc1cc(Nc2nccc(N3CCC(NC(=O)Nc4cc(C)ccc4C)C3)n2)cc(OC)c1OC` (centres unmarked) [GSK1379762], the “%Inh” value is 13%.

For the compound `CC(=O)Nc1nc2cnc(Nc3cc(NC(=O)c4cccc(CCC#N)c4)ccc3C)nc2s1`, the “%Inh” value came to 0%.

With `Cc1cc(N2Cc3ccccc3C2)nc(Nc2ccc(S(=O)(=O)N3CCOCC3)cc2)n1.Cl` [GSK1669917], the “%Inh” value came out at 4%.

Take `Cc1cccc(-c2nc(C)cc(Nc3ccncc3)n2)n1` [GSK257997]: the “%Inh” value was found to be 42%.

For the compound `O=c1cc(N2CCOCC2)nc2n(Cc3cccc(Cl)c3Cl)ccn12` [GSK2286295], the “%Inh” value is on record as 41%.

On to `Cc1cc(-c2ccc3c(c2)CC[C@@H](N[C@@H](C)c2ccccc2)C3)cnc1N.Cl` [GW412617], for which the “%Inh” value came out at 12%.

Take `COc1ccccc1CNC(=O)c1cc(C(=O)c2ccccc2C)c[nH]1` [GSK364507]: the “%Inh” value was determined as 20%.

Turning to `Cc1cccc(-c2nc(Nc3cccc(C(N)=O)c3)c3ccccc3n2)n1` [GW876019], the “%Inh” value came out at 15%.

For the compound `Cc1csc(-c2nc(Nc3ccncc3)c3ccccc3n2)n1` [GW869640], the “%Inh” value is on record as 41%.

Turning to `CS(=O)(=O)c1ccc(-c2nc3n(c2-c2ccncc2)CCC3)cc1` [SKF-105942], the “%Inh” value is recorded as 22%.

In the case of `Nc1ncnc2[nH]c(-c3ccccc3)nc12` [AH5015], the “%Inh” value was 14%.

Consider `Cc1cccc(-c2nc(Nc3ccncc3)c3ccccc3n2)n1` [GW855857], for which the “%Inh” value was determined as 77%.

For `COC(=O)c1c(-c2ccccc2)c2cc(OC)ccc2c(=O)n1Cc1ccccc1`, the “%Inh” value is recorded as 0%.

With `Cc1c(Cn2ccn3c(=O)cc(N4CCOCC4)nc23)cccc1C(F)(F)F` [GSK2289044], the “%Inh” value is given as 25%.
